Measured values as given in PubChem BioAssay.

What was measured:
[1] = target: Tumor necrosis factor receptor superfamily member 10B (Homo sapiens) (UniProt O14763); assay: caspase-8 TRAIL sensitization, hit retest, confirmation, cell-based, NB7+caspase-8, with/without TRAIL, luminescence panel (AID 651596); conditions: NB7 neuroblastoma + caspase-8, TRAIL sensitization, luminescence viability, with TRAIL, mean of runs, at 10 µM, stronger effect = higher value
[2] = as above; conditions: NB7 neuroblastoma + caspase-8, without TRAIL, luminescence viability, without TRAIL, mean of runs, at 10 µM

Sequence of Tumor necrosis factor receptor superfamily member 10B (Homo sapiens) (O14763 whole entry, looked up): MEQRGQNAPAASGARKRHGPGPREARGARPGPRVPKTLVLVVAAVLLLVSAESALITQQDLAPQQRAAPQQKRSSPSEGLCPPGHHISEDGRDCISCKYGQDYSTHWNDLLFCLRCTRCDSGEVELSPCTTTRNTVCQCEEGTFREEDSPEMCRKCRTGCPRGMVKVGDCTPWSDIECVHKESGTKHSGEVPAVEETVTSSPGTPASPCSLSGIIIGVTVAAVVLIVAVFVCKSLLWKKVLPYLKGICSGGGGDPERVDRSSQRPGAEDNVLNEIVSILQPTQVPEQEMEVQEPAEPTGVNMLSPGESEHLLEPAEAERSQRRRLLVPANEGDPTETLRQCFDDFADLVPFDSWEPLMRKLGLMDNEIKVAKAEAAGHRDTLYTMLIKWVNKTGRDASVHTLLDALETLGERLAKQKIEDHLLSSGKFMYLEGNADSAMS

Row | Structure (SMILES) | activity [1] | activity [2]
1 | O=C(Nc1ccc2c(c1)OCO2)c1ccc(Cl)cc1Cl | 72.1% | 67.6%
2 | C#CCN(C[C@@H]1[C@@H](OC(=O)NCC2CCCCC2)[C@@H](OC(=O)NCC2CCCCC2)Cn2c(=O)ccc(=O)n21)S(=O)(=O)c1ccc(C)cc1 | 97.7% | 98.3%
3 | CCn1cc(-c2cc(C(=O)O)c3ccccc3n2)cn1 | 65% | 58.2%
4 | Cc1ccc(/C=N/NC(=O)c2nn(C)cc2Cl)cc1 | 62.2% | 36%
5 | COc1ccc(CC(N)c2csc(NC(=O)Nc3cccc(C(F)(F)F)c3)n2)cc1 (configuration not stated) | 39.6% | 87%
6 | CN(C)CCNC(=O)c1cccc(-c2cc(NC=O)c3ncc(-c4cccc(C(F)(F)F)c4)n3c2)c1 | 99.4% | 99.5%
7 | O=C(CSc1nnc(-c2ccc(Br)cc2)o1)Nc1cccc(C(=O)O)c1 | 60.1% | 68.1%
8 | Cc1cc(C)n2nc(C(=O)Nc3ccc4c(c3)OCCO4)nc2n1 | 45% | 47.2%
9 | Oc1ccccc1C=Nc1ccccc1-c1nc2ccccc2[nH]1 | 7.4% | 1.85%
10 | CCOc1cc(NC(=O)CCl)c(OCC)cc1NC(=O)CCl | 96.6% | 98.5%
11 | O=C(Nc1ccc(N2CCN(C(=O)c3ccccc3)CC2)cc1)c1ccc([N+](=O)[O-])o1 | 89% | 99.3%
12 | COc1cccc(/C=N/Nc2nn3cnnc3c3ccccc23)c1 | 62% | 61.4%
13 | Cc1cccc(NC2=NC(C)(C)N=C(N)N2)c1 | 82.5% | 83.2%
14 | COc1ccc(-c2sc3ccccc3c2-c2ccc(OCCN(C)C)cc2)cc1 | 52.4% | 73.6%
15 | CC(=O)N1CCc2c(sc(NC(=O)c3ccc([N+](=O)[O-])o3)c2C(N)=O)C1 | 51.4% | 90.9%
16 | Cc1cc(C)c(C)c(S(=O)(=O)N2CCN(CC(=O)c3c(N)n(Cc4ccccc4)c(=O)n(C)c3=O)CC2)c1C | 76.3% | 79.4%
17 | COc1ccc(C(=O)Nc2ccc3ccccc3c2)cc1 | 76.8% | 74.5%
18 | O=C(Nc1cccnc1Cl)c1ccc2c(Cl)c3c(nc2c1)CCC3 | 78.5% | 78.4%
19 | O=C(N/N=C/c1ccc[nH]1)c1ccc(COc2cccc3cccnc23)cc1 | 71.5% | 90.3%
20 | Cc1nc2cc(NC(=O)N3c4ccccc4CC3C)ccc2n1C (configuration not stated) | 71.9% | 70.6%
21 | CN(C)c1ccc(/C=N/NC(=O)c2ccccn2)cc1 | 74.7% | 65.2%
22 | O=C(Nc1nc2c(F)cc(F)cc2s1)c1ccccn1 | 61.9% | 64.5%
23 | CC(=O)c1c(C)[nH]c(C(=O)Nc2ccccn2)c1C | 31.1% | 31.1%

Row | Structure (SMILES) | activity [1] | activity [2]
24 | COc1cccc(-c2cc3nc(-c4ccccc4)cc(N4CCN(C(=O)c5ccoc5)CC4)n3n2)c1 | 82% | 73.8%
25 | NC(N)=Nc1ccc(C=C2C=Cc3ccccc32)cc1 | 96.6% | 68.5%
26 | CCOc1ccc(C(=O)Nc2nnc(NC(=S)Nc3ccccc3)s2)cc1 | 59.8% | 61.6%
27 | CC(C)(C)c1ccc2c(c1)OC(C(=O)N/N=C\c1ccc[nH]1)CO2 (configuration not stated) | 26.6% | 43.6%
28 | Cc1ccc(-c2nc(NC(=O)c3nn(C)cc3[N+](=O)[O-])sc2C)cc1C | 98.1% | 99.1%
29 | O=C(NCCO)c1ccc2c3n(nc2c1)-c1ccccc1CO3 | 78.9% | 78.8%
30 | O=C(Nc1ccccn1)c1ccc(-c2ccccc2)cc1 | 87.6% | 88.4%
31 | COc1ccc(Cn2c(SCc3ccccc3C)nc3cc(OC)c(OC)cc3c2=N)cc1 | 72.7% | 90.9%
32 | CSc1nnc(NC(=O)c2nc(S(=O)(=O)Cc3ccccc3)ncc2Cl)s1 | 83.6% | 77.9%
33 | O=C(Nc1ccc(N2CCN(Cc3ccccc3F)CC2)cc1)c1ccc([N+](=O)[O-])o1 | 99% | 98.8%
34 | O=C(C[C@H]1C/C=C\C[C@@H](NC(=O)OCC2c3ccccc3-c3ccccc32)C(=O)O[C@@H](c2ccccc2)CNC1=O)N[C@H](CO)Cc1ccccc1 | 64.2% | 43.2%
35 | C[C@@H](CO)NC(=O)c1ccc2c3n(nc2c1)-c1ccccc1CO3 | 91.5% | 91.8%
36 | O=C(COc1cc(F)ccc1[N+](=O)[O-])Nc1cc(S(=O)(=O)N2CCCC2)ccc1Cl | 26.4% | 2.77%
37 | COC(=O)c1cc(OCC(=O)Nc2ccc3c(c2)CCC3)cc(C(=O)OC)c1 | -14.7% | -57.5%
38 | O=c1c2c3c(sc2nc2n1N=C(c1cccs1)CS2)CCCC3 | 74.5% | 77%
39 | CCOc1ccc(-c2ccc(SCC(=O)NCC3CCCO3)nn2)cc1 (configuration not stated) | 41.8% | 32.7%
40 | NC(c1csc(NC(=O)Nc2cccc(C(F)(F)F)c2)n1)C1CCCCC1 (configuration not stated) | 56.4% | 94.9%
41 | Oc1ccc(-c2cn3ccccc3n2)cc1 | 45.3% | 45.5%
42 | Cc1cccc(-c2noc(-c3ccc4c(c3)OCO4)n2)c1 | 64.6% | 60.1%
43 | O=C(CCl)N(c1ccccc1)c1ccccc1 | 99.2% | 99%
44 | O=C(CN1C(=O)c2ccccc2S1(=O)=O)c1ccccc1F | 16.9% | 27.8%
45 | Clc1ccc(OCc2nn3c(C4CCCCC4)nnc3s2)cc1 | 49.8% | 71.2%
46 | OCC1OC(n2cnc3c(SCc4ccccc4)ncnc32)C(O)C1O (configuration not stated) | 59.9% | 67.1%
